A selection: hits, their analogues and other compounds. The true share with any hit is near 2.7%.
GSIS activator: primary screen for activators of insulin secretion dependent on glucose, INS-1E cells, GLuc reporter luminescence; activation, % at 16.6 µM; AID 743287; 370,000 compounds, 0.61% hits; INS-1E GLuc reporter insulin secretion, 2-3 h;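 active = lowest replicate activation of at least 40%, so every replicate reaches that level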;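 note: 0% = median of neutral control wells and 100% = median of IBMX positive control wells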
EWS-Fli inh: EWS/Fli transcriptional activity inhibition; 350,000 compounds, 0.67% hits; inhibition, % at 12.6 µM; A673 NR0B1-luciferase reporter, viability-normalised; AID 651661;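 active = mean inhibition of at least 50% after viability correction, with every replicate also passing that limit; inconclusive = mean reaches 50% but only one of two replicates passes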;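 note: firefly luciferase signal divided by Alamar Blue viability fluorescence both relative to DMSO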
F508del corr: correctors of CFTR F508del function in bronchial epithelial cells | 350,000 compounds, 0.36% hits | activity (quench increase), % at 7.58 µM | AID 720511 | CFBE cells, YFP halide quenching; stimulated with forskolin plus potentiator P3; % fluorescence drop versus neutral controls;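 active = mean added fluorescence quench of at least 8% versus neutral control, with both replicates also reaching 8%; inconclusive = only one of the mean or replicate conditions met; inactive = mean below 8% and not both replicates reaching 8%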;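 note: cells transiently co-express mutant CFTR-F508del with the halide-sensitive YFP; corrector assay measuring rescue of mutant channel to the surface after 24 h compound exposure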
HIV Env fusion: inhibitors of HIV Env-mediated cell fusion; 360,000 compounds, 1.1% hits; inhibition, % at 12.3 µM; HeLa-JRFL Env/CEM21 cell fusion, luciferase;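 active = mean replicate inhibition score of at least 50 and every replicate individually at or above 50; inconclusive = only one of the two criteria met; inactive = mean below 50 and not all replicates reaching 50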;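 note: 0% = plate neutral controls and 100% = maraviroc near 300 nM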
PAX8 inh HTS: PAX8 transcriptional activity inhibition | RMG-I TPO-luciferase reporter, SteadyGlo, 24 h | inhibition, % at 12.6 µM | 360,000 compounds, 1.2% hits | AID 652154;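 active = mean replicate inhibition at least 60% with every replicate also reaching 60%; inconclusive = only one of the two criteria is met; inactive = mean below 60% and not all replicates reaching 60%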;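 note: luciferase light reporting Pax8 driven TPO promoter activity; plate controls were median of neutral control wells for no effect and mitoxantrone controls for full effect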
PGC1a acetyl inh: lowers PGC1a acetylation signal in U2OS cells; AlphaScreen anti-acetyl-lysine; with virally co-expressed GCN5 acetyltransferase; inhibition, % at 15.6 µM; 350,000 compounds, 0.17% hits;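 active = every replicate shows inhibition of at least 40%; inconclusive = mean inhibition at least 40% but some replicate below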;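 note: 0% = neutral control wells and 100% = positive control wells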
Numbers without * were called inactive; i = inactive; ? = inconclusive; · = no result shown; [ ] = dose if it differs, or a comment.

SMILES	GSIS activator	EWS-Fli inh	F508del corr	HIV Env fusion	PAX8 inh HTS	PGC1a acetyl inh
C[C@@H]1CCCCO[C@H](CN(C)C(=O)C2CCCCC2)[C@H](C)CN([C@@H](C)CO)C(=O)c2cc(NC(=O)CCCN(C)C)ccc2O1	2	-7	3	-25[16.7 µM]	0	5
O=C1CN(S(=O)(=O)Cc2ccccc2)C[C@@H]2[C@@H](c3ccc(C#CCC4CCCC4)cc3)[C@@H](CO)N12	·	-3	0	·	99*	-16
O=C(OCc1cccc(C(F)(F)F)c1)c1cc([N+](=O)[O-])ccc1N1CCOCC1	-17	10	3	·	9	5
CCN1C(=O)[C@H]2[C@@H](c3ccc(C(F)(F)F)cc3)N[C@]3(CCCN(Cc4ccccc4)C3=O)[C@H]2C1=O	·	-3	-2	78*	2	2
COC(=O)c1c(NC(=O)C(C)(C)C)sc2c1C(C(=O)OC)CC2 (configuration not stated)	·	·	·	i	-5	-1
CCOc1cc(C2C(C#N)=C(N)SC(N)=C2C#N)ccc1OCCN1CCOCC1	82*	·	·	34	·	6
O=C(C1CCCC1)N1CC2(C1)[C@H](c1ccccc1)[C@H](CO)N2CC1CC1	-11	9	-2	·	1	-5
CC1(C)C2CC=C(/C=N/NC(=S)NCCc3ccccc3)C1C2 (configuration not stated)	·	4	2	67*	13	·
O=C(Cc1cccs1)N(Cc1cccs1)C1(C(=O)NC2CCCCC2)CCCCC1	·	·	·	79*	2	-3
CC(=O)N1CCCCN2[C@H](C1)[C@@H](c1ccc(C#Cc3ccccc3F)cc1)[C@@H]2CO	-20	-10	0	·	13	-11
O=C(COC(=O)c1ccco1)Nc1cccc(S(=O)(=O)N2CCOCC2)c1	-8	3	0	20	92*	2
C[C@@H]1CCCCO[C@@H](CN(C)Cc2ccc(C(=O)Nc3ccccc3N)cc2)[C@@H](C)CN([C@H](C)CO)C(=O)c2cc(NC(=O)C3CCCCC3)ccc2O1	2	·	·	·	·	·
O=C(Nc1cccc(NC(=O)c2ccc([N+](=O)[O-])o2)c1)c1ccco1	-9	29	-8	-37	92*	·
C=CCN1C(=O)[C@@]2(O[C@@H](CCn3cc([C@H](O)c4ccccc4)nn3)[C@H]([Si](C)(C)c3ccc(OC)cc3)[C@H]2C)c2cc(N3CCOC3=O)ccc21	·	5	12*	-7[16.7 µM]	0	·
CS(=O)(=O)c1ccc(C(=O)OCC(=O)NC(=O)C2COc3ccccc3O2)cc1[N+](=O)[O-] (configuration not stated)	106*	5	-2	-4	14	4
COc1cccc(-c2ccc3c(c2)[C@@H]2[C@@H](CCN2C(=O)NC2CCCCC2)[C@H](CO)N3C)c1	-18	5	1	35[16.7 µM]	86*	-15
O=C(NCC[C@H]1CC[C@H](NS(=O)(=O)c2ccc(Cl)cc2)[C@H](CO)O1)c1ccc2c(c1)OCO2	-2	·	1	·	·	5
COc1ccc(-c2nc3cc(NC(=O)Cc4ccc(OC)c(OC)c4)ccc3o2)cc1	·	·	·	63*	1	13
CCCCCCCCNCCS(=O)(=O)NCCCCCCCC	682*	12	-1	·	15	·
CCS(=O)(=O)N1C[C@@H](C)[C@H](OC)CN(C)C(=O)c2ccc(NC(=O)Nc3ccccc3Cl)cc2OC[C@H]1C	-1	-4	1	·	·	-5
COC(=O)c1ccc([C@H]2C=C(C(=O)N3CCN(Cc4ccc5c(c4)OCO5)CC3)O[C@@H](OCc3ccc(CO)cc3)C2)cc1	·	5	2	-8[16.7 µM]	10	2
COc1cc(NC(=O)c2cc(-c3ccccc3Cl)on2)cc(OC)c1OC	-9	62*	3	-69	9	2
CC[C@@]12C(=O)N(c3cccc(C)c3)C(=O)N1[C@H](c1ccc(OC)cc1)[C@@H]1C(=O)N(C(C)(C)C)C(=O)[C@@H]12	·	·	·	·	·	13
CC1(S(=O)(=O)O)CC(=O)c2ccccc2C1=O (configuration not stated)	-14	-4	8.1*	10	34	5
C[C@@H]1CN([C@H](C)CO)S(=O)(=O)c2ccc(C#CC3CCCC3)cc2O[C@H]1CN(C)Cc1cccnc1	-7	17	2	27[16.7 µM]	87*	-3
SMILES	GSIS activator	EWS-Fli inh	F508del corr	HIV Env fusion	PAX8 inh HTS	PGC1a acetyl inh
COc1cc2c(cc1OC)C(C)N(C(=O)c1c(C)noc1C)CC2 (configuration not stated)	·	-3	4	0	13	-9
COc1ccccc1CCn1cnc(-c2ccc(Cl)cc2)c1CC(C)C	307*	12	3	25	-12	·
CO[C@@H]1CN(C)C(=O)c2ccc(NC(=O)C3CCC3)cc2OC[C@@H](C)N(Cc2cccnc2)C[C@@H]1C	2	7	-3	·	-8	·
CCS(=O)(=O)c1ncc(Cl)c(C(=O)Nc2ccc(S(=O)(=O)N3CCCC(C)C3)cc2)n1 (configuration not stated)	12	·	-4	57*	102*	·
C[C@H](CO)N1C[C@H](C)[C@H](CN(C)Cc2ccccn2)Oc2cc(-c3ccc(C#N)cc3)ccc2S1(=O)=O	4	9	1	5[16.7 µM]	12	11
C[C@H]1CN([C@@H](C)CO)S(=O)(=O)c2ccc(/C=C/c3ccccc3)cc2O[C@@H]1CN(C)C(=O)Nc1ccc(F)cc1	-23	20	10*	14[16.7 µM]	·	2
COc1ccc(NC(=O)N(C)C[C@@H]2OCCCC[C@H](C)Oc3ccc(NC(=O)NC(C)C)cc3C(=O)N([C@@H](C)CO)C[C@@H]2C)cc1	-2	-5	0	1[16.7 µM]	0	-11
COc1ccccc1NC(=O)/C(N=Nc1ccc(C)c(S(=O)(=O)Nc2ccccc2Cl)c1)=C(\C)O	19	-12	7	42	-1	-10
Cc1ccc2c(c1)CCCN2C(=O)c1ccc2c(c1)OCO2	54*	·	·	·	·	·
CC=Cc1ccc2n(c1=O)C[C@H]1[C@H](CO)[C@@H](C(=O)N(C)C)[C@@H]2N1Cc1cc(F)ccc1F (mixture of isomers)	0	7	·	·	·	·
O=C(N[C@@H]1CC[C@@H](CCn2cc(-c3ccccn3)nn2)O[C@H]1CO)c1ccncc1	-3	-9	4	11[16.7 µM]	-2	3
O=C(N/N=C/c1ccco1)c1ccncc1	·	·	·	-41	·	12
Cc1cccc(NCc2ccc(O)c3ncccc23)c1C	2	47	1	46	99*	26
